# Compound activity as filed in PubChem BioAssay.
# This excerpt belongs to a sample that is enriched for hits.
# Pf Dd2 growth: qHTS Primary assay for Inhibitors of Plasmodium falciparum Dd2 growth in vitro; Potency, µM (titrated, usually from 28.9 µM), usual class: inhibitors; P. falciparum Dd2 growth, SYBR Green, 72 h; actives 4.3% (n = 120,000); active means well fitted inhibition curve with a large enough effect; further: nearly all actives have a fitted effect of over 65% in size
#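 Readout: SYBR Green fluorescence, 485 nm excitation, 535 nm emission, after ~16 h lysis at 37C. Before that, Dd2-infected red cells (2.5% hematocrit) grew 72 h with compound, 29 uM top final concentration.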
# A number is an active result; – = inactive; [ ] = dose if it differs, or a comment.
SMILES,Pf Dd2 growth
COc1ccc(CN2CC[C@H](c3nc4ccc(C)cc4[nH]3)C2)cc1,–
COCCN1CCCC2(CCN(C(=O)C3(C)CCCCC3)C2)C1=O (stereo not drawn),–
CC(=O)N1CCC2(CC1)CN(C(=O)CCCNC(N)=O)Cc1ccccc1O2,–
Fc1ccc2nc([C@H]3CCN(Cc4ncc[nH]4)C3)[nH]c2c1,–
CCNc1sc(S(C)(=O)=O)nc1S(=O)(=O)c1ccc(C)cc1,–
Brc1ccc(Nc2c3c(nc4nncn24)CCC3)cc1,3.98µM
Cc1ccc(Cn2c(C(=O)NCc3ccccc3Cl)cc3sccc32)cc1,11µM
CCOc1ccccc1CN1CCN(S(=O)(=O)c2ccccc2)CC1,–
O=C(COc1ccc(NC(=O)C2CC2)cn1)NCc1cc(F)cc(F)c1,–
COC(=O)c1ccc2nc(CO[C@H]3CN(C(C)C)C[C@H]3F)[nH]c2c1,–
CCOC(=O)Cn1c(C2CC(=O)N(c3ccc(C)cc3)C2)nc2ccccc21 (stereo not drawn),–
COc1ccc(/C=C/C(=O)Nc2ccc(C)cc2)cc1,–
O=C1Nc2ccc(-c3cccc(C(F)(F)F)c3)cc2C(=O)N2CCN(C(=O)c3ccco3)C[C@@H]12,–
CCOc1cccc2c1Oc1nc(-c3ccccc3)nc(SCC(=O)Nc3ccc(F)cc3)c1C2,7.9µM
O=C1NCCOCCN(C(=O)c2cccs2)[C@@H]2CCCC[C@H]12,–
O=C1NCc2ccccc2CC12CCCCN2CC1CCOCC1 (stereo not drawn),–
COc1ccc(CN2CC[C@H]3COC(=O)N3c3ccc(OC)cc3C2)cc1,–
O=C(c1ccccc1Cl)N1CCC(c2nc3ccccc3s2)CC1,–
COc1ccccc1NC(=O)c1c(OC)cc(=O)n2c1CCCC2,–
Cc1ccc(Cc2nc3ccccc3nc2SCC(=O)N2CCN(c3ccc(F)cc3)CC2)cc1,–
O=C1CC2(CCN(Cc3ccc(C(F)(F)F)cc3)CC2)Oc2cc(Cl)ccc21,–
COc1ccc(N2CCN(C(=O)CSc3nc4ccccc4nc3Cc3ccc(Cl)cc3)CC2)cc1,–
NC(=O)c1ccc(NC(=O)C[C@H]2NC(=O)c3ccccc3NC2=O)cc1,–
CC(=O)N1CCC(N2CCC3(CC2)CN(Cc2ccccc2)CC3CO)CC1 (stereo not drawn),–
CN(C(=O)Nc1ccccc1)C1CCCc2ccccc21 (stereo not drawn),16µM
SMILES,Pf Dd2 growth
CCNC(=O)N1CCC(Cc2ncc(C)n2C(C)C)C1 (stereo not drawn),–
COc1cccc(CN2CC3(C2)NC(=O)c2ccccc2O3)c1,–
CCOc1ccc(NC(=O)c2c(NC(=O)c3ccncc3)sc3c2CCC(C(C)(C)C)C3)cc1 (stereo not drawn),–
Cc1ccc(C(=O)N2C[C@@H](F)C[C@H]2C(=O)N2CCCCC2)c(C)c1,–
C=CCn1cc2c3c(cccc31)[C@H](CC(C)C)N[C@H](C(=O)NCCCN1CCCC1=O)C2,–
COc1ccc(-c2ccc(NS(=O)(=O)c3ccccc3)cc2)nn1,–
COCCn1c(=O)[nH]c2cc(C(=O)NCc3ccccc3Cl)ccc2c1=O,–
O=C(CCc1ccnc(N2CCCC2)c1)NCc1cccc(Cl)c1,4.5µM
COc1ccc(NC(=O)c2cc(CN3CCCC3)on2)cc1Cl,–[5.79 µM]
Cc1ccc(C)c(CN2CCn3c(nn(Cc4ccccc4C)c3=O)C2=O)c1,–
COc1ccc(F)c(CN2CCCC(O)(CN3CCCCC3)C2=O)c1 (stereo not drawn),–
CCOc1ccc(NC(=O)c2c(NC(=O)c3cccs3)sc3c2CCC(C(C)(C)C)C3)cc1 (stereo not drawn),–
CCc1nc(-c2c3n(c(=O)n(Cc4ccc(OC)c(F)c4)c2=O)CCCCC3)no1,–
Cc1nn(C(=O)c2ccccc2)c(C)c1Sc1ccc(Cl)cc1,11µM
O=C1NC(=NC2CCCCC2)C2(CCCN(Cc3ccsc3)C2)N1c1cc(F)cc(F)c1 (stereo not drawn),7.94µM
CCOC(=O)C1CCCN(c2c(C(=O)c3ccc(C)cc3)cnc3ccc(OCC)cc23)C1 (stereo not drawn),11µM
CCN1CCCC1Cn1ccnc1-c1cc2n(n1)CCCNC2 (stereo not drawn),–
Cc1ccccc1-n1nc(-c2c(C)nc3scc(CC(=O)NCC(C)C)n3c2=O)cc1C,–
CC1(C(=O)NCCc2c[nH]c3ccccc23)CCCCC(=O)N1 (stereo not drawn),–
CNC(=O)[C@@H]1CN(C(=O)c2cc3ccc(OC)cc3[nH]2)C[C@H]1C1CCN(C)CC1,–
CCCn1c(C)cnc1CCNS(=O)(=O)CCC,–
COCCCNC(=O)c1nc2nc(-c3ccccc3)c(Cl)cc2n1C,–
NC(=O)c1ccc(NC(=O)c2cc3n(n2)CC(c2ccc(Br)cc2)OC3)cc1 (stereo not drawn),–
COc1cc(NC(=O)Cn2c(-c3ccccc3)nc(C)c(CCO)c2=O)cc(OC)c1,8.9µM
CN[C@@H](CC(C)C)C(=O)N[C@H]1C[C@@](O)(C(=O)N[C@H]2CCCNC2=O)C[C@@H](O)[C@@H]1O,–
SMILES,Pf Dd2 growth
OCc1cc(CC2(NCc3ccccc3)COC2)no1,–
CCc1cccc(NC(=O)Cn2c(COc3ccc(OC)cc3)nc(C)c(CCO)c2=O)c1,–
COc1ccccc1CCC(=O)N1C[C@@H](C)[C@](O)(C2CC2)C1,–
CN(CC1CCN(CCc2ccc(F)cc2)CC1)C1CCN(Cc2cccnc2)CC1,6.3µM
Cc1ccc(NC(=O)Cn2cc(C(=O)c3ccccc3)c3ccccc32)c(C)c1,–
Cc1nc2ccccc2n1CC(O)COc1ccc(C(=O)O)cc1 (stereo not drawn),–
COc1cccc(CSc2nc3cc(C(=O)NC4CCCC4)ccc3c(=O)n2Cc2ccccc2)c1,–
c1cnc2nc(C3CCNCC3)[nH]c2c1,–
O=C(C1CCN(S(=O)(=O)N2CCOCC2)CC1)N1CCc2nc3cc[nH]n3c(=O)c2C1,–[5.79 µM]
Cc1ccc(C(=O)NCC(=O)N2CCCCCCNC(=O)CC2c2ccccc2)s1 (stereo not drawn),–
O=C(NCCc1ccc(Cl)cc1)C1CCc2nnc(-c3ccc(Cl)nc3)n21 (stereo not drawn),4µM
COc1ccc(CNC(=O)C2CCN(S(=O)(=O)c3cccc(-c4noc(C)n4)c3)CC2)cc1,–
COc1ccc(C(=O)N2C[C@@H](Oc3cccnc3)C[C@H]2C(N)=O)c(OC)c1,–
CCOc1cc(-c2noc(-c3nnn4c3COC(c3ccc(C)cc3C)C4)n2)ccc1OC (stereo not drawn),–
O=C(C1CCOCC1)N1CCOC[C@H](Oc2cnccn2)C1,–
Cc1ccc(-c2ccc3nnc(CNC(=O)C4CCCCC4)n3n2)cc1,–
O=C(NCc1ccco1)c1ccc(Cn2c(SCc3ccc(F)cc3)nc3cccnc32)cc1,–
Cn1cc(C(=O)N2CCN(c3cccc(Cl)c3)CC2)c(=O)c2cc(S(=O)(=O)N3CCCC3)ccc21,–
COc1cccc(NC(=O)N[C@H](C)c2onc(-c3ccc(F)cc3)c2C(=O)O)c1,–
